The record followed here is PubChem BioAssay (NCI).

The structures appear in SMILES notation. About 83,000 compounds went through this panel and 20% of them were active in at least one assay; those are over-represented in the sample as a whole.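 Cells were grown in 96-well plates and exposed to the test compound at a single concentration for 48 hours; results are reported as percent growth, with values below 10 considered active.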 A number with no mark means an inactive call. Activity calls are given as the source filed them.

Test systems include SK-MEL-2 melanoma; SN12C renal; UO-31 renal; TK-10 renal; ACHN renal; CAKI-1 renal; A498 renal; CCRF-CEM leukemia; MOLT-4 leukemia; RPMI-8226 leukemia; OVCAR-5 ovarian; OVCAR-4 ovarian; SK-OV-3 ovarian; IGROV1 ovarian; OVCAR-3 ovarian; HS 578T breast; NCI/ADR-RES ovarian; OVCAR-8 ovarian; SR leukemia.
Holding throughout (experiment): NCI-60 one-dose screen, 48 h (100 = growth as untreated, 0 = no growth, -100 = all killed)
Holding throughout (conditions): 10 µM unless noted

As to `C=CCc1cc(Cl)cc2c(OC(C)=O)c(C(C)=O)c(-c3ccccc3)nc12`, the growth in the assay on SK-MEL-2 melanoma is 112%; in the assay with SN12C renal, 99.5%; in the assay with UO-31 renal it was 78.2%; in the assay with TK-10 renal, 114%; in the assay with ACHN renal, 102%; with CAKI-1 renal it was 87.5%. The growth in the assay on A498 renal was 110%; in the assay with CCRF-CEM leukemia it was 104%; in the assay on MOLT-4 leukemia, 101%; in the assay on RPMI-8226 leukemia it was 97.4%; with OVCAR-5 ovarian it was 111%; with OVCAR-4 ovarian, 100%. The growth in the assay with SK-OV-3 ovarian was 99.9%; with IGROV1 ovarian it was 82.3%; in the assay with OVCAR-3 ovarian, 107%; in the assay with HS 578T breast it was 102%; with NCI/ADR-RES ovarian, 119%.
For `O=C(CCC(=O)OC1CCCC1)OC1CCCC1`, the growth with SK-MEL-2 melanoma is 93.2%; with SN12C renal, 107%; with UO-31 renal, 90.4%; with TK-10 renal, 97.8%; with ACHN renal it was 95%; in the assay with CAKI-1 renal, 95.8%. The growth in the assay with A498 renal was 101%; with MOLT-4 leukemia it was 89.9%; in the assay on RPMI-8226 leukemia it was 95.1%; with OVCAR-8 ovarian, 91.6%; in the assay with OVCAR-5 ovarian it was 98.7%; with OVCAR-4 ovarian, 107%. Besides, the growth was 110% in the assay on IGROV1 ovarian, 102% in the assay with OVCAR-3 ovarian and 105% in the assay with NCI/ADR-RES ovarian.
Take `O=C(/C=C/c1ccccc1)n1c(-c2ccc(Cl)cc2)nc2ccccc21`: the growth was -36% (active) with SK-MEL-2 melanoma; -48.5% (active) in the assay on SN12C renal; -39% (active) in the assay with UO-31 renal; 18.6% with TK-10 renal; -49.9% (active) in the assay on ACHN renal; -39.4% (active) in the assay with CAKI-1 renal. Besides, the growth is -14.6% (active) in the assay on A498 renal; -23.9% (active) in the assay on CCRF-CEM leukemia; 21.9% in the assay on MOLT-4 leukemia; -31.3% (active) with OVCAR-8 ovarian; -48.1% (active) with OVCAR-5 ovarian; 30% with OVCAR-4 ovarian. For the same molecule, the growth in the assay with SK-OV-3 ovarian was 24%; in the assay with IGROV1 ovarian, 10.4%; in the assay with OVCAR-3 ovarian it was -57.2% (active); in the assay on HS 578T breast it was 20%; in the assay with NCI/ADR-RES ovarian, 10.8%.
Take `O=C(Nc1ccc(Br)c(Cl)c1)c1cc(F)ccc1O`: the growth with SK-MEL-2 melanoma was -32.6% (active); with SN12C renal it was 5.56% (active); with UO-31 renal, -1.56% (active); with TK-10 renal, 21.3%; in the assay on ACHN renal it was 0.577% (active); with CAKI-1 renal it was -48.8% (active). The growth with CCRF-CEM leukemia was 6.75% (active); in the assay on MOLT-4 leukemia, -23% (active); in the assay on SR leukemia, 0.366% (active); in the assay on RPMI-8226 leukemia, -16.1% (active); in the assay with OVCAR-8 ovarian, 6.78% (active); in the assay with OVCAR-5 ovarian, 24.4%. In addition, the growth with OVCAR-4 ovarian was 12.4%; with SK-OV-3 ovarian, 3.58% (active); in the assay on IGROV1 ovarian, 16.2%; in the assay with OVCAR-3 ovarian, 12.1%; in the assay with HS 578T breast, 17.4%; with NCI/ADR-RES ovarian, 6.11% (active).
`NC(CC(N)C(=O)O)C(=O)O` (stereo not given): the growth was 98.6% in the assay with SK-MEL-2 melanoma; 93.8% in the assay with SN12C renal; 94.8% in the assay with UO-31 renal; 110% in the assay on TK-10 renal; 95.7% with ACHN renal; 97% in the assay with CAKI-1 renal. Besides, the growth was 108% in the assay with A498 renal; 107% in the assay on MOLT-4 leukemia; 89.9% with SR leukemia; 98.6% with RPMI-8226 leukemia; 100% with OVCAR-8 ovarian; 97% with OVCAR-5 ovarian. The growth in the assay with OVCAR-4 ovarian is 99.2%; with SK-OV-3 ovarian, 111%; with IGROV1 ovarian, 108%; in the assay with OVCAR-3 ovarian, 107%; in the assay on NCI/ADR-RES ovarian, 107%.
Consider `O=C(NNC(=S)Nc1ccccc1)c1ccccn1`, for which the growth is 85.6% in the assay on SK-MEL-2 melanoma; 43.7% with SN12C renal; 19.8% in the assay on UO-31 renal; 50.2% in the assay on TK-10 renal; 16.4% with ACHN renal; 5.93% (active) in the assay with CAKI-1 renal. In addition, the growth is 18.8% in the assay on CCRF-CEM leukemia; 13.8% in the assay with MOLT-4 leukemia; 9.67% (active) in the assay on SR leukemia; 37.6% with RPMI-8226 leukemia; 23.2% in the assay on OVCAR-8 ovarian; 51.3% with OVCAR-5 ovarian. For the same molecule, the growth is 20.1% in the assay on OVCAR-4 ovarian; 33.5% in the assay on SK-OV-3 ovarian; 21.2% in the assay on IGROV1 ovarian; 33.6% with OVCAR-3 ovarian; 65.8% in the assay with HS 578T breast; 24.7% in the assay on NCI/ADR-RES ovarian.
For the molecule `COc1ccc(-c2nc3sccn3c2-c2ccnc(NCCCNS(=O)(=O)c3ccc(C)cc3)n2)cc1`, the growth in the assay with SK-MEL-2 melanoma was 25.9%; in the assay with SN12C renal, 36.3%; in the assay with UO-31 renal, 15.5%; in the assay on TK-10 renal, 66%; with ACHN renal, 22.4%; in the assay on CAKI-1 renal, 42.1%. Also, the growth in the assay on CCRF-CEM leukemia is 18.9%; in the assay on MOLT-4 leukemia, 24.6%; in the assay with SR leukemia, 33.1%; with RPMI-8226 leukemia, 23.2%; in the assay with OVCAR-8 ovarian it was 25%; with OVCAR-5 ovarian, 93.4%. Moreover, the growth with OVCAR-4 ovarian is 42.9%; with SK-OV-3 ovarian, 56.1%; in the assay with IGROV1 ovarian, 33.9%; in the assay on OVCAR-3 ovarian it was 45.4%; with HS 578T breast, 66.2%; in the assay on NCI/ADR-RES ovarian, 20.8%.
Regarding `O=C(Nc1ccc(Cl)cc1)c1cc(-c2ccc(F)cc2)c2sc(=O)[nH]c2n1`, the growth in the assay on SK-MEL-2 melanoma was 14.3%; in the assay on SN12C renal, 11.9%; in the assay on UO-31 renal, 4.68% (active); in the assay with TK-10 renal it was 20.8%; with ACHN renal, 2.34% (active); in the assay with CAKI-1 renal it was -12.7% (active). In addition, the growth with CCRF-CEM leukemia is 16.8%; with MOLT-4 leukemia it was 13.9%; in the assay on SR leukemia, 16.6%; in the assay on RPMI-8226 leukemia, 10.9%; with OVCAR-8 ovarian, 13%; in the assay on OVCAR-5 ovarian it was 72.2%. The growth in the assay on OVCAR-4 ovarian is -0.62% (active); with SK-OV-3 ovarian it was 0.427% (active); with IGROV1 ovarian, 29.3%; with OVCAR-3 ovarian it was 14%; in the assay with HS 578T breast, 29.4%; in the assay with NCI/ADR-RES ovarian, 3.43% (active).
For the molecule `COc1ccc(/C=C2\C(=O)N(C(=O)c3csc(NC(C)=O)n3)N=C2C)cc1`, the growth was 94.8% with SK-MEL-2 melanoma; 106% with SN12C renal; 81.9% in the assay on UO-31 renal; 102% in the assay on TK-10 renal; 107% in the assay on ACHN renal; 99% in the assay on CAKI-1 renal. In addition, the growth in the assay with CCRF-CEM leukemia was 99%; in the assay on MOLT-4 leukemia, 86.9%; with SR leukemia, 82.2%; in the assay with RPMI-8226 leukemia it was 98.4%; in the assay with OVCAR-8 ovarian it was 96%; in the assay on OVCAR-5 ovarian it was 110%. Besides, the growth with OVCAR-4 ovarian was 109%; with SK-OV-3 ovarian it was 100%; in the assay with IGROV1 ovarian it was 95.9%; with HS 578T breast, 111%; in the assay on NCI/ADR-RES ovarian it was 105%.
